Hits are enriched below; roughly 21% of the tested compounds scored in any of these assays.
Pf growth 96h = inhibits malaria parasite growth, 96 h. 6.9% of 320,000 active. P. falciparum luciferase reporter growth, 96 h. Potency, µM (doses to about 28.7 µM), without a hit: at the highest dose activity change, negative = inhibition, hits mostly inhibitors; note: potency is the fitted concentration of half-maximal effect; % is set by controls: 0 for no effect and ±100 for the full control effect
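Luminescence readout: decreased luciferase signal marks inhibited growth of reporter-expressing P. falciparum in infected red cells (2% hematocrit, 0.05% parasitemia final), exposed to compound two generations (96 h, 37 C, 5% CO2).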
Pf growth 48h = P. falciparum growth inhibition at 48 hours (one generation). P. falciparum luciferase growth in erythrocytes, 48 h. Potency, µM (series often up to 28.7 µM), for inactives: at the top dose activity change, negative = inhibition, usual class: inhibitors. 5.9% of 310,000 active. AID 504832; note: potency is the fitted concentration of half-maximal effect; % is set by controls: 0 for no effect and ±100 for the full control effect
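Compounds are pin-transferred into medium, infected erythrocytes (2% hematocrit, 0.1% parasitemia final) are added, and plates sit one parasite generation at 37 C in 5% CO2. Detection reagent is then added and luminescence measured.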
Cycloheximide cs = counter-screen for Shiga toxin inhibitors: cycloheximide protein synthesis inhibition; cell reporter, cycloheximide protein synthesis inhibition counterscreen; max response, %; 12% of 300,000 active; AID 2314; in the data active = max response mostly above about 13%, no sharp cut-off; inactive = mostly below about 14%; note: read at 38.3 µM for the half of the compounds with a filed dose; 0% is about no effect
Sm TGR block = S. mansoni TGR enzyme inhibition. purified TGR, DTNB reduction, TNB absorbance 405 nm. Potency, µM (highest dose often 114 µM), inactives show at the top dose activity change, negative = inhibition, most hits filed as inhibitors. 3% of 360,000 active; note: potency is the fitted concentration of half-maximal effect; % is set by controls: 0 for no effect and ±100 for the full control effect; nearly all actives have a fitted effect of over 60% in size
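Kinetic colorimetric format: TGR-catalysed, NADPH-driven DTNB reduction monitored via TNB absorbance. Enzyme dispensed at 20 nM; compound exposure 15 min at room temperature before reaction start.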
NS1 function inh = influenza NS1 inhibition | Potency, µM (doses to about 46.1 µM), without a hit: at the highest dose activity, positive = more growth | 0.4% of 270,000 active | AID 2326; calls by dose curve; note: potency is the fitted concentration of half-maximal effect; actives are rising curves; nearly all actives have a fitted effect of over 50% in size
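In this qHTS, NS1 from influenza A is expressed in budding yeast, where it slows growth. Cells are switched from glucose to 2% galactose medium (pH 6.0, -URA), treated with compound, and growth recovery is read at OD600.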
Shiga toxin inh = Shiga toxin inhibition | Vero cells, Shiga toxin protein synthesis inhibition reporter | inhibition, % at 38.7 µM | 9.2% of 290,000 active; in the data active = inhibition mostly above about 28%, no sharp cut-off; inactive = mostly below about 43%; note: 0% is about no effect
The depositor's hits bear a star; ? = inconclusive; · = not tested or not shown. Unless noted, calls come from the whole dose curve; as a rule, active = well fitted curve in the direction sought with a large enough effect; inconclusive = small, poorly fitted or top-dose-only effect, or another doubt; inactive = no such curve, though single readings can be large; an effect the other way counts as inactive or inconclusive.

SMILES | Pf growth 96h | Pf growth 48h | Cycloheximide cs | Sm TGR block | NS1 function inh | Shiga toxin inh
CCCN(CCC)CCNC(=O)c1cc2c(-c3ccc(Cl)cc3)nn(C)c2s1 | 11% | 0.47µM* | -1 | -2% | 1% | -3
CCC1CCCCN1CCNS(=O)(=O)c1ccc2c(c1)oc(=O)n2C (stereo not given) | -20% | 10% | 6 | -1% | 3% | -2
Cc1cc(C)nc(-n2ncc3c2CC(c2cccc(Cl)c2)CC3=O)n1 (stereo not given) | 4.1µM* | ? | 1 | 4% | · | -14
CC(C)(C)NC(=O)C(c1ccncc1)N(Cc1ccc(F)cc1)C(=O)c1ccc(-c2ccccc2)[nH]1 (stereo not given) | ? | ? | 13 | 32µM* | · | 22
C=CCC(O)(CC=C)CNC(=O)C1CCC(=O)N(CCCc2ccccc2)C1 (stereo not given) | 4% | 15% | -4 | 0% | 13% | 1
CC(C)(C)OC(=O)NCc1ccc(CNC(=O)c2nc[nH]c2C(=O)N2CCN(c3ccccc3)CC2)cc1 | -27% | 13µM* | · | -2% | · | ·
N#CC1=C(N2CCOCC2)/C(=C\c2ccccc2)CC1 | 24% | 3% | -1 | -27% | -1% | -21
O=C1C(Cl)=CC(=Nc2ccc(O)cc2)C=C1Cl | -106% | ? | 12 | 0.89µM* | · | 12
CC1CCN(C(c2ccc(F)cc2)c2sc3nc(-c4ccco4)nn3c2O)CC1 (stereo not given) | · | · | · | -11% | · | ·
Cc1cc(-c2ccc(Cl)cc2)c2cnn(C(C)C)c2n1 | 1% | 0% | 30* | 1% | -8% | 19
Cc1cccc(NC(=O)CSCC(=O)Nc2cccc3ncccc23)c1 | 4% | ? | · | -4% | · | ·
O=C1c2oc3ccccc3c(=O)c2C(c2cccc(Br)c2)N1Cc1ccco1 (stereo not given) | 0.37µM* | 4% | 11 | -5% | -74% | -5
CC1CN(C(=O)N2CCC(C(=O)NCc3cccs3)CC2)c2cc(Cl)ccc2O1 (stereo not given) | · | · | · | 0% | · | ·
Cc1cc(OC(=O)N2CCCCC2)cc(C)c1Cl | 0% | ? | 20 | -1% | -32% | 48
COc1ccc(-n2cnc3cc(N)ccc32)cc1 | ? | ? | 13* | 0% | 20% | 12
CCOc1ccccc1/C=C/c1onc(C)c1S(=O)(=O)N1CCC(C(=O)N2CCCCC2)CC1 | · | · | · | 2% | · | ·
O=S(=O)(Nc1nc(-c2ccccc2)cs1)c1cccc(C(F)(F)F)c1 | 0% | 35% | -2 | -24% | -17% | 2
C[C@H](NC(=O)c1nc[nH]c1C(=O)NCCCCCN)C(=O)OC(C)(C)C | 72% | 11% | · | -19% | · | ·
N#C/C(=C\C=C\c1ccccc1)C(=O)Nc1ccccc1 | 19% | 24% | 15* | -4% | -7% | 13
CC(C)CC(OC(=O)c1cccs1)C(=O)NCc1ccco1 (stereo not given) | -8% | 13µM* | -1 | 40µM* | -9% | -3
COc1ccc(NC(=O)Cn2ccn(-c3ccc(C)c(C)c3)c(=O)c2=O)cc1Cl | · | · | · | 1% | · | ·
Cc1nc2c(-c3ccc(F)cc3)cnn2c(N)c1-c1ccc(F)cc1 | ? | -77% | 61* | -4% | 2% | 93*
O=C(NNC(=O)c1ccc([N+](=O)[O-])o1)c1ccccc1 | -12% | ? | 25* | -28% | -2% | 52
N#C/C(=C\c1ccccc1C(F)(F)F)C(=O)Nc1ccccc1 | 25% | -20% | 17* | 2% | -2% | -3
O=S(=O)(Nc1cc(F)ccc1F)c1ccc2[nH]c3c(c2c1)CCCC3 | · | · | · | 6% | · | ·
SMILES | Pf growth 96h | Pf growth 48h | Cycloheximide cs | Sm TGR block | NS1 function inh | Shiga toxin inh
O=C(Nc1cccs1)Nc1ccc(Br)cc1F | 12µM* | ? | 67* | -2% | -31% | 194*
O=P(C1=C(N2CCOCC2)/C(=C\c2ccccc2)CC1)(N1CCOCC1)N1CCOCC1 | 8% | ? | -4 | 45µM* | -16% | 14
COC(=O)c1c(C)[nH]c(C(=O)C(C)OC(=O)c2cnc(C)cn2)c1C (stereo not given) | ? | 8% | · | -10% | · | ·
CN(C[C@@H](CC1CCCCC1)N(C[C@H](Cc1ccccc1)N(CCc1ccccc1)N=O)N=O)N=O | 12µM* | ? | -3 | -19% | 8% | -11
COc1cc(C)c2c(c1C=O)Oc1c(c(C)c(O)c3c1C(O)OC3=O)OC2=O (stereo not given) | ? | ? | -2 | 20µM* | -1% | 22
Cc1cc(Br)ccc1OCCCCNCCO | 10µM* | ? | -2 | 2% | 2% | -10
Cc1cc(N)n2ncc(-c3ccc(Cl)cc3)c2n1 | ? | 122% | 22* | 0% | -15% | 49*
COC(C(=O)Nc1ccc(Br)cc1F)c1ccccc1 (stereo not given) | 0% | 19% | 10 | 0% | 0% | 10
O=C1NCCC/C1=N/Nc1cc(F)ccc1F | 114% | 70% | 36* | 4% | -73% | 42*
Cc1ccc(CN2c3ccccc3-c3nc(SCC(=O)NCCc4ccccc4)ncc3S2(=O)=O)cc1 | · | · | · | -10% | · | ·
Cc1cc(C)n2cc(-c3ccc(Cl)cc3)c(C(=O)O)c2n1 | 141% | 93% | 22* | · | -6% | 51*
Cc1ccc(C)c(-c2nnc(NC(=O)C3=COCCO3)o2)c1 | -11% | -28% | · | 2% | · | ·
CCOC(=O)Cc1c(C)nc2c(-c3ccc(Cl)cc3)cnn2c1C | 13% | ? | 18 | · | 0% | 49*
Cc1ccc(OCCn2cccn2)c(C)c1 | 51% | 7% | -2 | -4% | · | 22
COCC(=O)N1CCC(Oc2ccc(C(=O)NC3Cc4ccccc4C3)cc2)CC1 | 10µM* | 18% | 27* | -24% | -14% | 55*
CCOc1ccc(-c2cnc3n2CCC3)cc1 | 15µM* | · | 1 | 6% | 6% | -6
CC/C=C\C/C=C\C/C=C\CCCCCCCC(=O)O | ? | ? | 2 | 35µM* | · | -8
CC1(c2ccccc2)CC(C)(C)N(C(=O)C2CCCO2)c2ccccc21 (stereo not given) | 2.3µM* | · | 4 | -11% | -95% | -9
O=C(CN1CCOCC1)c1cccc2ccccc12 | 83% | 44% | -5 | 0% | -91% | -4
OCCNCCCOc1ccc(Cl)cc1Br | ? | ? | 13 | -24% | 3% | 31
